# The list is not random: actives were taken first. Their share in the collection is about 27%.
# CYP2C9 inh – human CYP2C9 inhibition; P11712; 96,000 tested, 20% active; CYP2C9 Supersomes, luciferin-H conversion, luminescence; inhibition, % at 5 µM;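 active = blocking of liver enzyme CYP2C9 beyond about 50% at 5 µM, limit read from the data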
# Target sequence (P11712 whole entry, looked up): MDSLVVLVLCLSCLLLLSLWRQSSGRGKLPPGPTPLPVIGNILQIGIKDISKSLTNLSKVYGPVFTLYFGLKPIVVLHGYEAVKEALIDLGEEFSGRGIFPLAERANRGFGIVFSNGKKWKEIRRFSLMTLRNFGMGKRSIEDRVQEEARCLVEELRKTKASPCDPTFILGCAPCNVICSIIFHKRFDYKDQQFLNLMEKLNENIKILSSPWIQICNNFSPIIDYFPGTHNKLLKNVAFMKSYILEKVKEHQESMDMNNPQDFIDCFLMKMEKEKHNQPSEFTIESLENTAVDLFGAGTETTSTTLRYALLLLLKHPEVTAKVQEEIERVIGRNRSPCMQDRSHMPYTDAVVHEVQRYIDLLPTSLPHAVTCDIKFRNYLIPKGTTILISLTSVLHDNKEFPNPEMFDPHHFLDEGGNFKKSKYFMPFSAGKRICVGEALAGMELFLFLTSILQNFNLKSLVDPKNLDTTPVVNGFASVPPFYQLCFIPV
# Pyk2 oligo antag – antagonists of human Pyk2 oligomerization | Q14289 | Q293 cells, Pyk2 FERM NanoBiT luminescence; hits give low values | z-score (the deposit names both 25 µM and 10 µM) | 99,000 tested, 0.83% active | AID 1347419;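 active = Z-score of -3 or lower, scaled per plate to the spread of control and sample wells; inactive = z-score above -3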;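 note: negative z-score means lost luminescence so less FERM oligomerization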
# CYP2C19 inh – human CYP2C19 inhibition | inhibition, % at 5 µM | AID 778 | 96,000 tested, 21% active | P33261 | CYP2C19 Supersomes, luciferin-H EGE luminescence, 30 min;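 active = CYP2C19 inhibition above a set limit at 5 µM in the primary screen, cut at about 50% in these data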;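 note: plate controls were negative control wells for no effect and 2.5 mM tranylcypromine positive control for full effect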
# CYP2C9 act – CYP2C9 (human) activation; P11712; activation factor at 5 µM; recombinant CYP2C9, luciferin-H conversion, luminescence; hits give high values; factor 1 = untreated enzyme, 0 = blocked; 96,000 tested, 1.4% active;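 active = activation factor of 2 or more for CYP2C9 at a 5 µM dose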;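 note: 0 = sulfaphenazole-blocked wells and 1 = vehicle-only wells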
# Cav3 T inh – inhibitors of human Cav3.2 T-type calcium channel; O95180; Cav3.2-expressing cells, Fluo-4 calcium fluorescence FDSS; hits give low values; B-score at 10 µM; 100,000 tested, 4% active; AID 449739;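 active = single-dose well whose peak fluorescence ratio is a statistical outlier from its plate by either plate-standardised score or position-corrected B-score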
# CYP2C19 act – activators of human cytochrome P450 2C19 | recombinant CYP2C19, luciferin-H EGE luminescence; hits give high values; 0 = fully inhibited enzyme, 1 = untreated enzyme | activation factor at 5 µM | 96,000 tested, under 10 active | AID 1025;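 active = activation factor of at least 2 at 5 µM in the primary screen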;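 note: 0 = wells with 2.5 mM tranylcypromine and 1 = vehicle-only wells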
# * hit, by the source's call; . = not tested or not shown.
SMILES,CYP2C9 inh,Pyk2 oligo antag,CYP2C19 inh,CYP2C9 act,Cav3 T inh,CYP2C19 act
O=C(COC(=O)CN1C(=O)C2CCCCC2C1=O)NC1CCS(=O)(=O)C1 (stereo not drawn),.,-0.82,.,.,.,.
O=C1c2ccccc2CCC12N=NCC2c1ccc(Cl)cc1 (stereo not drawn),15,1.1,84*,0.8,-2.2,0.2
COc1cc(NC(=O)CN2c3cccc4cccc(c34)S2(=O)=O)cc(OC)c1OC,9,0.78,-8,0.9,-0.27,1.1
CC(=O)Nc1cccc(N(C)S(C)(=O)=O)c1,20,0.27,-13,0.8,-0.15,1.1
O=C(CSC1CC(=O)N(CCc2ccccc2)C1=O)Nc1ccc(Br)cc1 (stereo not drawn),25,-0.31,37,0.8,-4.8*,0.6
CCOC(=O)CCSc1nc(C)c2ccccc2n1,-41,0.54,20,1.4,-0.082,0.8
COC(Cc1nnc(SC)n1-c1ccc(Cl)cc1)OC,14,0.95,7,0.9,0.21,0.9
Cn1c(SCC(=O)C(C)(C)C)nnc1-c1ccncc1,63*,-0.53,87*,0.4,0.24,0.1
CCC1Oc2ccccc2N(CC(=O)Nc2ccccc2OC)C1=O (stereo not drawn),63*,0.46,78*,0.4,-1.3,0.2
COc1ccccc1C(c1nnnn1CCc1ccccc1)N1CCCCCC1 (stereo not drawn),38,-2,15,0.6,-9*,0.8
O=C(NC1CCCC1)c1ccc(S(=O)(=O)N2CCOCC2)cc1,18,-0.36,4,0.8,0.14,1
CCO[C@@H]1OC(C(=O)O)=C[C@H](C)[C@H]1CCCO,.,.,.,.,0.055,.
Cc1cc(C)n(CC(O)CN2c3ccccc3Sc3ccccc32)n1 (stereo not drawn),33,-1.5,66*,0.7,-6.3*,0.3
CC1CCCCC1NC(=O)c1ccc(N2CCCC2=O)cc1 (stereo not drawn),1,0.41,0,1,-5.1*,1
Cc1onc(-c2c(F)cccc2Cl)c1C(=O)Nc1sc2c(c1C(N)=O)CCC2,74*,-2,21,0.3,-2.6,0.8
C=CCn1c(C)cc(C(=O)CSc2nc3ccccc3o2)c1C,25,1.6,64*,0.7,-1.1,0.4
CCC(=O)NC(Nc1sc2c(c1C(=O)OC)CCN(C)C2)(C(F)(F)F)C(F)(F)F,.,0.85,.,.,1.4,.
COc1ccccc1N1CCN(CC(=O)NCC2CCCO2)CC1 (stereo not drawn),.,0.3,.,.,1.2,.
Nc1nnc(SCc2ccc(Cl)cc2)s1,.,-0.76,.,.,-1.2,.
O=C(COC(=O)C1CCC1)NCc1ccccc1Cl,30,0.38,88*,0.7,-0.042,0.1
CN(C)S(=O)(=O)N1CCN(C(=O)c2ccccc2Cl)CC1,-2,1.4,76*,1,0.15,0.2
O=C(NCc1ccco1)/C(=C/c1cccnc1)NC(=O)c1ccco1,-22,1.2,-8,1.2,0.3,1.1
CCC(=O)Nc1ccc(NC(=O)c2ccco2)cc1,0,0.55,14,1,0.34,0.9
Cc1ccc(Sc2nc(C)cc(C)c2S(C)(=O)=O)cc1,64*,-1.2,47,0.4,-0.08,0.5
Cc1cc(C)cc(NS(=O)(=O)c2ccc3[nH]c(=O)[nH]c3c2)c1,-38,-1.2,14,1.4,-1.3,0.9
SMILES,CYP2C9 inh,Pyk2 oligo antag,CYP2C19 inh,CYP2C9 act,Cav3 T inh,CYP2C19 act
CCCCC(=O)Nc1ccccc1C(=O)N1CCOCC1,.,-1.4,.,.,-0.25,.
O=C(c1csc2ccccc12)N1CCCCCC1,-47,0.57,25,1.5,0.67,0.8
CCc1cccc(C)c1NC(=O)C(c1ccccc1)N1CCC1=O (stereo not drawn),-9,-0.21,-15,1.1,0.24,1.1
COc1ccc(-c2cnnn2-c2ccc(NC(=O)c3ccc(S(=O)(=O)N4CCCCC4)cc3)cc2)cc1,.,0.52,.,.,.,.
CCCCc1nc(S(=O)(=O)c2ccc(Cl)cc2)c(N2CCOCC2)o1,.,0.58,.,.,-2.8,.
CC(=O)Nc1ccc(S(=O)(=O)NC(C(=O)O)C2=CCC=CC2)cc1 (stereo not drawn),-6,0.13,-7,1.1,1,1.1
CC(C)CCNC(=O)C(C)N(Cc1ccc(F)cc1)C(=O)c1ccc(CN2CCCCC2)o1 (stereo not drawn),32,0.27,34,0.7,-0.28,0.7
O=S(=O)(c1ccccc1)c1nc(-c2ccco2)oc1NCCCn1ccnc1,99*,0.56,100*,0,0.88,0
O=C1CC(c2ccccc2)CC(O)=C1C=NCc1ccc(Cl)cc1 (stereo not drawn),14,0.54,29,0.9,-0.037,0.7
COc1ccc(CN2CCN(C(=O)c3cccnc3)CC2)cc1Br,47,0.62,94*,0.5,2.3,0.1
COc1ccc(NC(=O)CN2CCN(CC(=O)Nc3ccccc3Cl)CC2)cc1Cl,57*,1.2,91*,0.4,-1.7,0.1
CCCCOc1ccc(Br)cc1/C(C)=N/NC1=NCCN1,.,0.55,.,.,-6.7*,.
CCOC(=O)/C(C#N)=C1/C=CN(c2ccccc2)C=N1,31,0,0,0.7,1.5,1
Cc1cc(NC(=O)CCC(=O)N(Cc2ccco2)C(C(=O)NC2CCCC2)c2ccccc2C)no1 (stereo not drawn),.,-0.42,.,.,-7.4*,.
CC(=O)C1=C(O)C(=O)N(CCc2c[nH]c3ccccc23)C1c1ccc(O)cc1 (stereo not drawn),53*,-0.56,-11,0.5,0.004,1.1
Cc1ccc(C(C(=O)NC2CCCCC2)N(Cc2ccco2)C(=O)Cn2cnc3ccccc32)cc1 (stereo not drawn),.,-1.1,.,.,-5.1*,.
Cn1c(Br)nc2c1c(=O)n(CC(O)COc1ccccc1)c(=O)n2C (stereo not drawn),11,-0.92,86*,0.9,2,0.1
N#Cc1cc2c(nc1SCC(=O)N1CCOCC1)CCCCC2,-35,-0.75,-14,1.3,-0.78,1.1
COc1cc(S(=O)(=O)Nc2ccccc2C)ccc1Cl,-98,-0.41,100*,2*,-2.5,0
Cc1nc(SCC(=O)N2CCN(c3ccccc3)CC2)c2oc3ccccc3c2n1,56*,0.42,45,0.4,-0.4,0.6
CCOc1ccccc1NC(=O)Cn1nnc(-c2ccc(OCC)c(OCC)c2)n1,85*,0.33,89*,0.2,.,0.1
CCN1C(=O)C(O)(CC(=O)c2ccccn2)c2ccccc21 (stereo not drawn),0,0.81,0,1,0.0052,1
Cc1c(Cl)c(C(F)(F)F)nn1CC(=O)NCc1ccccc1,.,0.11,.,.,-2.7,.
Cc1cc(C)nc(-n2nc(C)cc2NC(=O)c2cccc(S(=O)(=O)N3CCCCC3)c2)n1,28,.,8,0.7,1.7,0.9
COc1nc(-c2ccccc2)ccc1-c1noc(-c2cccnc2)n1,6,-0.19,18,0.9,0.002,0.8
CCOC(=O)Cc1c(C)nc2cc(C)nn2c1C,.,0.25,.,.,0.48,.

# Bioassay records from PubChem.
